# According to PubChem BioAssay (Tox21):
# A number with no mark means an inactive call. Results filed as inconclusive are left out. Where a call stands in place of a potency, no number is given. Calls of active or inactive are those of the source. Unless noted, calls follow the shape of the dose curve; as a rule, active = well fitted curve in the direction sought with a large enough effect in the repeat runs; inconclusive = weak or mixed curves; inactive = no such curve, though single readings can be large; an effect the other way counts as inactive or inconclusive.
# Legend:
# [1] = target: Acetylcholinesterase (Homo sapiens) (UniProt P22303); test: Acetylcholinesterase (AChE) small molecule antagonists: fluorescence cell-based qHTS assay (AID 1347398; calls by dose curve; also: nearly all actives have a fitted effect of over 50% in size; also: potency is read from the fitted curve at half-maximal effect); details: Potency: AChE activity
# Method in brief: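 Cellular AChE inhibition: SH-SY5Y cells treated with test chemical for 30 min at 37 C, then acetylthiocholine hydrolysis followed over 40 min at room temperature via thiocholine-reactive Thiolite Green fluorescence (490/520 nm).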
# [2] = target: Acetylcholinesterase (Homo sapiens) (UniProt P22303); test: Acetylcholinesterase (AChE) small molecule antagonists: enzyme-based qHTS assay with human liver microsomes (AID 1347399; calls by dose curve; also: nearly all actives have a fitted effect of over 60% in size); details: Potency: qHTS inhibition
# Method in brief: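 Recombinant human AChE (50 mU/mL in the enzyme mix) and human liver microsomes (0.25 mg/mL final) were preincubated with compound and NADPH (0.25 mg/mL final) for 30 min at 37 C. Acetylthiocholine/DTNB was then added; thiocholine was read colorimetrically after 10 min at room temperature.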
# [3] = target: Cytochrome P450 2D6 (Homo sapiens) (UniProt P10635); test: Cytochrome P450 Family 2 Subfamily D Member 6 (CYP2D6) small molecule antagonists: luciferase reporter qHTS assay (AID 1671196); also: nearly all actives have a fitted effect of over 50% in size; also: potency is read from the fitted curve at half-maximal effect
# Method in brief: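 Test chemicals meet CYP2D6 plus proluciferin substrate (10 min, RT); NADPH regenerating solution then drives turnover for 1 h. Detection reagent halts the reaction; luminescence measured after 20 min.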
# [4] = target: Cytochrome P450 2C19 (Homo sapiens) (UniProt P33261); test: Cytochrome P450 Family 2 Subfamily C Member 19 (CYP2C19) small molecule antagonists: luciferase reporter qHTS assay (AID 1671197); also: nearly all actives have a fitted effect of over 65% in size; also: potency is read from the fitted curve at half-maximal effect
# Method in brief: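 P450-Glo CYP2C19 screening system; proluciferin substrate; DMSO compound stocks; 10 min RT preincubation; NADPH regeneration, 1 h at 37C; luciferin detection reagent, 20 min RT; luminescence as RLU.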
# [5] = target: Cytochrome P450 2C9 (Homo sapiens) (UniProt P11712); test: Cytochrome P450 Family 2 Subfamily C Member 9 (CYP2C9) small molecule antagonists: luciferase reporter qHTS assay (AID 1671198); also: nearly all actives have a fitted effect of over 50% in size; also: potency is read from the fitted curve at half-maximal effect
# Method in brief: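 CYP2C9 activity was measured with a P450-Glo proluciferin substrate. Enzyme–substrate mix was held with compound for 10 min at room temperature, then NADPH regeneration solution was added for 1 h at 37C. Luciferin product was read as luminescence.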
# [6] = target: Cytochrome P450 1A2 (Homo sapiens) (UniProt P05177); test: Cytochrome P450 Family 1 Subfamily A Member 2 (CYP1A2) small molecule antagonists: luciferase reporter qHTS assay (AID 1671199); also: nearly all actives have a fitted effect of over 50% in size; also: potency is read from the fitted curve at half-maximal effect
# Method in brief: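 Steps: enzyme-substrate mix dispensed; test compounds and furafylline control pinned in; 10 min room temperature; NADPH regeneration solution added, 1 h; reaction stopped with luciferin detection reagent; luminescence read after 20 min.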
# [7] = target: Voltage-gated inwardly rectifying potassium channel KCNH2 (Homo sapiens) (UniProt Q12809); test: Human Ether-a-go-go-Related Gene (hERG) channel small molecule antagonists: fluorescence cell-based qHTS assay (AID 1671200); also: nearly all actives have a fitted effect of over 50% in size; also: potency is read from the fitted curve at half-maximal effect
# Method in brief: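 Thallium served as the potassium surrogate; its influx into dye-loaded U2OS cells carrying the channel was measured by fluorescence over 2 min.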
# [8] = target: Cytochrome P450 3A4 (Homo sapiens) (UniProt P08684); test: Cytochrome P450 Family 3 Subfamily A Member 4 (CYP3A4) small molecule antagonists: luciferase reporter qHTS assay (AID 1671201); also: nearly all actives have a fitted effect of over 50% in size; also: potency is read from the fitted curve at half-maximal effect
# Method in brief: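 Relative luminescence units after 20 min with luciferin detection reagent served as read-out. Beforehand, CYP3A4 turned over a proluciferin substrate for 1 h at room temperature with NADPH regeneration, following 10 min compound preincubation.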
# Sequence of Voltage-gated inwardly rectifying potassium channel KCNH2 (Homo sapiens) (Q12809 whole entry, looked up): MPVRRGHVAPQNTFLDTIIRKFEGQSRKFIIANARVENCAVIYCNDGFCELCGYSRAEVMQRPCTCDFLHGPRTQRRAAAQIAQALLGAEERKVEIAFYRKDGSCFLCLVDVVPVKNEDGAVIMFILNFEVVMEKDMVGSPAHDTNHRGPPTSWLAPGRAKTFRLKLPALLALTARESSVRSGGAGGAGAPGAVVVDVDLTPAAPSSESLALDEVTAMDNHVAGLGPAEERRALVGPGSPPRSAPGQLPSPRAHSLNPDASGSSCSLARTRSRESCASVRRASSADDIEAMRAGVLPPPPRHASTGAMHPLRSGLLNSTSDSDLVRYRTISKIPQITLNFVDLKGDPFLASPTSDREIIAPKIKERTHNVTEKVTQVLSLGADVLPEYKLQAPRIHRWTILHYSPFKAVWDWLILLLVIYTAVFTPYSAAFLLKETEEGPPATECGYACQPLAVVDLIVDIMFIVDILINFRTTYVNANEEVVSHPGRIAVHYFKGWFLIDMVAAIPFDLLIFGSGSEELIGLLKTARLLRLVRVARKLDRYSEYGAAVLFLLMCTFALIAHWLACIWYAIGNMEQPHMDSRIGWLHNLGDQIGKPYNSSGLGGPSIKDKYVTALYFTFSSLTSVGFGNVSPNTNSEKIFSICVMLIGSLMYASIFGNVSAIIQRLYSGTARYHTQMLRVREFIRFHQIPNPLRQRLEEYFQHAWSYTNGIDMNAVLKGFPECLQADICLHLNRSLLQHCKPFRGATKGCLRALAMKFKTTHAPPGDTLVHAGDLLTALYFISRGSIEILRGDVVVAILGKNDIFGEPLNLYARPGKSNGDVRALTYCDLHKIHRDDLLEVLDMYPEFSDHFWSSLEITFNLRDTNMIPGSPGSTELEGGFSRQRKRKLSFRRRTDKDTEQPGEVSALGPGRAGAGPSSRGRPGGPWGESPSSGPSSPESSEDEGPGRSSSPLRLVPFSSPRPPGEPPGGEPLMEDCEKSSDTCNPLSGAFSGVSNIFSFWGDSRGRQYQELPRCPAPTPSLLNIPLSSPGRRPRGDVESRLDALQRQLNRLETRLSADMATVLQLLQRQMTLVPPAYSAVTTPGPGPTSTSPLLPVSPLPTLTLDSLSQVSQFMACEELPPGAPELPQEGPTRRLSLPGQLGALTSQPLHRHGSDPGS
# Sequence of Cytochrome P450 2C19 (Homo sapiens) (P33261 whole entry, looked up): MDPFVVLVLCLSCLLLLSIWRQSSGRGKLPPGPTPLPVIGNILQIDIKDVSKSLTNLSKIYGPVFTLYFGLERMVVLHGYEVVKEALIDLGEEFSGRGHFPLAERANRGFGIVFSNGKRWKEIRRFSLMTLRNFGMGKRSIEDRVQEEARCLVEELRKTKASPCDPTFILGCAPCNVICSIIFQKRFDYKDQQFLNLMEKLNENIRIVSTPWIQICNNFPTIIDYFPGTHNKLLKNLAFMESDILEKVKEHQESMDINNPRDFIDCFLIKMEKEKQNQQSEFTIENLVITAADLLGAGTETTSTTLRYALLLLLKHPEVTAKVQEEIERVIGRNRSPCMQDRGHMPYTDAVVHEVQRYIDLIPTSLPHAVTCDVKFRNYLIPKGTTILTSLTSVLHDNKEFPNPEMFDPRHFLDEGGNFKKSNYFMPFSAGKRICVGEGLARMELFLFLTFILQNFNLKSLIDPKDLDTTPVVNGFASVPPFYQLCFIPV
# Sequence of Cytochrome P450 1A2 (Homo sapiens) (P05177 whole entry, looked up): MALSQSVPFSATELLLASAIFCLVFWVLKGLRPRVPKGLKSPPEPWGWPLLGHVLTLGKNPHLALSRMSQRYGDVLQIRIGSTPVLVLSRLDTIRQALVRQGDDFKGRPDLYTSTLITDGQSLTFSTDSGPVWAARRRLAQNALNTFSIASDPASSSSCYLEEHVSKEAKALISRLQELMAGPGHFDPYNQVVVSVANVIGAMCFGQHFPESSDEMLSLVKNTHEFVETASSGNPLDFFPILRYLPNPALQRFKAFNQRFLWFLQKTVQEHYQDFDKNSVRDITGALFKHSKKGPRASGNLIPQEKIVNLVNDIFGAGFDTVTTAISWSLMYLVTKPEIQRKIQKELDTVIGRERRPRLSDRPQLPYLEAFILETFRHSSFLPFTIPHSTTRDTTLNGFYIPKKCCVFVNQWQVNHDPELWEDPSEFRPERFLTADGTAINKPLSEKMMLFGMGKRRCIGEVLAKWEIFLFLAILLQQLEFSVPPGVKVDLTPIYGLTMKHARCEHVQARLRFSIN
# Sequence of Cytochrome P450 2D6 (Homo sapiens) (P10635 whole entry, looked up): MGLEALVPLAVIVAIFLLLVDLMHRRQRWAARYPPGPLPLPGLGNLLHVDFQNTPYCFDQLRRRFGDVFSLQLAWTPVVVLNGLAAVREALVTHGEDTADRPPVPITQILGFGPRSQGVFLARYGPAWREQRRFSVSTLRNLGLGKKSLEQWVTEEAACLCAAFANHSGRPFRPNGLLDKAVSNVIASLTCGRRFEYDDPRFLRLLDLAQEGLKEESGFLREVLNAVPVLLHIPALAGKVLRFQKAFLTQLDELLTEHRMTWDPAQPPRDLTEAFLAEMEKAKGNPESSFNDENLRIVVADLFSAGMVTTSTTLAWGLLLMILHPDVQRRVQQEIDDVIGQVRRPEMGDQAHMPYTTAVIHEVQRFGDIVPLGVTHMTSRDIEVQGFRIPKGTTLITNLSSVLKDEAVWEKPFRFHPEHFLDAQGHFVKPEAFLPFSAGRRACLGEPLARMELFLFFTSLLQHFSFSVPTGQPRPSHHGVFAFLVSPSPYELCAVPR
# Sequence of Cytochrome P450 2C9 (Homo sapiens) (P11712 whole entry, looked up): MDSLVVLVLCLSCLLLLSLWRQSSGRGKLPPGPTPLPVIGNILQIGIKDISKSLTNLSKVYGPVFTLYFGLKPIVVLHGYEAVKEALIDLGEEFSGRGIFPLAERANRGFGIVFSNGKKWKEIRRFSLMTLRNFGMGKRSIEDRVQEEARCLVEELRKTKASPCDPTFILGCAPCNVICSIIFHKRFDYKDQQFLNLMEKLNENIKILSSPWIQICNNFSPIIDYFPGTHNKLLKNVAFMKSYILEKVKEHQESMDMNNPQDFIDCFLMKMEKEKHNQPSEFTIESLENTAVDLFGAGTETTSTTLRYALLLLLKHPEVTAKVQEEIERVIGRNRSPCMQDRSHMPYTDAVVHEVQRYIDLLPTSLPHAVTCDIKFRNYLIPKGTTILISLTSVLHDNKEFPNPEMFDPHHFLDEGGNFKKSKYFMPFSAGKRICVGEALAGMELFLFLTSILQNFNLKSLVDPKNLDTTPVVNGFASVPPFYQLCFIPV
# Sequence of Cytochrome P450 3A4 (Homo sapiens) (P08684 whole entry, looked up): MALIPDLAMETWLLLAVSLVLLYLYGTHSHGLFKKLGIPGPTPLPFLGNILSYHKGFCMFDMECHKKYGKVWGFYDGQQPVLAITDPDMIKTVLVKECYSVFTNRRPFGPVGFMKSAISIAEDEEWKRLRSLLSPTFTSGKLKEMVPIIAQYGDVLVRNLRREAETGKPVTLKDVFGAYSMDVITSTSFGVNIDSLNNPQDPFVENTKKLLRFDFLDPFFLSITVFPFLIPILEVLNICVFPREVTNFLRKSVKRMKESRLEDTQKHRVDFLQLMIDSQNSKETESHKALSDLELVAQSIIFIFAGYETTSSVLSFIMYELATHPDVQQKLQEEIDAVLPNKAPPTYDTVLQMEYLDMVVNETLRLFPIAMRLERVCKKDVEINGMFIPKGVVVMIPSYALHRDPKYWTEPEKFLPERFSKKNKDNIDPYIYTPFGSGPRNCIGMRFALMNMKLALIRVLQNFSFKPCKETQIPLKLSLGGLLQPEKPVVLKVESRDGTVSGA
# Sequence of Acetylcholinesterase (Homo sapiens) (P22303 whole entry, looked up): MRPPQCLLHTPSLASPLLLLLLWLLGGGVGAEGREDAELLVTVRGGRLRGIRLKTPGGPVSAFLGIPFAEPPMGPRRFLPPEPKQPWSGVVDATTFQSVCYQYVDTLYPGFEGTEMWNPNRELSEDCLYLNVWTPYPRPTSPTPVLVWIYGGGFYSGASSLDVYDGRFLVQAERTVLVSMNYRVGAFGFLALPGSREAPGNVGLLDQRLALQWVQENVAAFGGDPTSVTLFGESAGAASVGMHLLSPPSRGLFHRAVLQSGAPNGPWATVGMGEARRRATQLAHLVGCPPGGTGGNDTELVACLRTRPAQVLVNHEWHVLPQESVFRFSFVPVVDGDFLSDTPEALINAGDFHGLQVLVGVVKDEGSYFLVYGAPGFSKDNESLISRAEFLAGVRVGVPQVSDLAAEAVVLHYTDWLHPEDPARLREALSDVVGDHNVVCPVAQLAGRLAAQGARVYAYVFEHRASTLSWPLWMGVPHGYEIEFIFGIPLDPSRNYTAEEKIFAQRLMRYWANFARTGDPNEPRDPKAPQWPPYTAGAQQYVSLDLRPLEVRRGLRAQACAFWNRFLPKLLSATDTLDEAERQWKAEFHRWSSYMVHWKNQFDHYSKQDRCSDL
SMILES,Potency [1],Potency [2],Potency [3],Potency [4],Potency [5],Potency [6],Potency [7],Potency [8]
O=C(O)c1cc[c]([Hg][Cl])cc1,71 µM (active),inactive,12.6 µM (active),7.1 µM (active),4.48 µM (active),17.8 µM (active),inactive,8.94 µM (active)
C=CC(=O)N(C)C,inactive,inactive,inactive,inactive,inactive,inactive,inactive,inactive
C[C@]12CC[C@H](O)C[C@H]1CC[C@@H]1[C@@H]2C[C@@H](O)[C@]2(C)[C@@H](C3=CC(=O)OC3)CC[C@]12O,inactive,inactive,inactive,inactive,inactive,inactive,inactive,inactive
CCc1ccccc1C,inactive,inactive,inactive,inactive,inactive,inactive,inactive,inactive
CN(CCCC(=O)c1cccnc1)N=O,inactive,inactive,inactive,inactive,inactive,–,inactive,17.8 µM (active)
Cn1[nH]nnc1=S,inactive,inactive,inactive,56.4 µM (active),71 µM (active),–,inactive,inactive
CCN,inactive,inactive,inactive,inactive,inactive,–,inactive,inactive
Oc1cc(Cl)c(Cl)c(Cl)c1,inactive,inactive,6.73 µM (active),inactive,inactive,26.8 µM (active),–,53.5 µM (active)
CC(C)(C)OO,inactive,inactive,inactive,inactive,inactive,–,inactive,inactive
CC(=O)O[C@H]1CC[C@@]2(C)C(=CC[C@@H]3[C@@H]2CC[C@]2(C)C(=O)CC[C@@H]32)C1,inactive,inactive,inactive,31.7 µM (active),31.7 µM (active),inactive,49 µM (active),inactive
CCCCCCCCCCCCBr,inactive,inactive,inactive,inactive,inactive,–,inactive,inactive
CC1(c2ccc(Oc3ccccc3)cc2)OC(=O)N(Nc2ccccc2)C1=O (centres undefined),inactive,inactive,inactive,12.7 µM (active),8.99 µM (active),35.8 µM (active),–,11.3 µM (active)
